The panel holds about 83,000 compounds, 20% with a hit somewhere; the sample as a whole holds those more often.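 The test compound was applied at a single concentration to cells in 96-well plates for 48 hours, and percent growth was recorded.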 Values without a mark were called inactive. Calls of active or inactive are those of the source.

The experiment concerns NCI-H23 lung. In words: NCI-60 one-dose screen, 48 h (100 = growth as untreated, 0 = no growth, -100 = all killed). As to conditions: 10 µM unless noted. As for the experimental part: Growth inhibition of the NCI-H23 human Non-Small Cell Lung tumor cell line is measured as a screen for anti-cancer activity. Cells are grown in 96 well plates and exposed to the test compound for 48 hours. Compounds are tested at a single concentration, which is 10^-5 M for most compounds. The reported endpoint is percent growth (GI% or GIPRCNT), where numbers from 0 - 100% represent growth inhibition, and numbers from -100% - 0 represent cell death. For example, a value of 40 represents 60% growth inhibition. A value of 0 means no net growth occurred over the course of the experiment. A value of -40 indicates 40% of cells at the beginning of the experiment died by the end of the experiment. A value of -100 means all cells are dead at the end of the experiment.
NCI-60 Human Tumor Cell Lines Screen was performed using the standard one-dose NCI protocol, which is described in more detail at https://dtp.cancer.gov/discovery_development/nci-60/default.htm.
Compounds with GIPRCNT values below 10 were considered active. Activity score was based on GIPRCNT using the following formula: […]
Score is 0 for GIPRCNT values of 100 or above, 50 for GIPRCNT values of 0, and 100 for GIPRCNT values of -100.
Regarding `COC1CC2CCC(C)C(O)(O2)C(=O)C(=O)N2CCCCC2C(=O)OC(C(C)CC2CCC(O)C(OC)C2)CC(=O)C(C)C=C(C)C(O)C(OC)C(=O)C(C)CC(C)/C=C/C=C/C=C1C` (stereo not given), the growth is 49.2%.

For `Cc1ccc([N+](=O)[O-])cc1NC(=O)Nc1cccc(F)c1`, the growth is 42.2%.

Regarding `CCCC[N+](CCCC)=c1ccc2nc3c(C)cc(N(CC)CC)cc3sc-2c1`, the growth was -36.2% (active).

As to `COc1cc2c(cc1OCCCOc1ccc(-c3cc4ccccc4c4ccccc34)cc1)N=C[C@@H]1CCCN1C2=O`, the growth is -39.3% (active).

In the case of `c1ccc2c(c1)[nH]c1c2cc[n+]2cc3c(cc12)CCCC3`, the growth is 40.6%.

In the case of `CCC(CC)NCCCCCNc1cc(OC)cc2cccnc12`, the growth is 94.7%.

`Cc1cc(O)c2c(c1)C[C@H]1[C@@H]3CC[C@H]4CC(=O)CC[C@]4(C)[C@H]3CC(=O)[C@]21C`: the growth is 77.3%.

For the molecule `COC(=O)[C@]12CC[C@@H](C)[C@H](C)[C@@H]1C1=CC[C@@H]3[C@@]4(C)C[C@@H](OC(=O)c5ccco5)[C@H](O)[C@@](C)(CO)[C@@H]4[C@H](O)C[C@@]3(C)[C@]1(C)CC2`, the growth is -84.1% (active).

With `Cc1ccccc1-c1cc(Cc2ccccc2O)c(=O)[nH]n1`, the growth is 103%.

`Cc1ccc(NC(=O)Nc2ccc(-c3cccnc3)cc2N2CCC(CO)CC2)cc1`: the growth was 4.01% (active).

As for `CN=C(NC)N/N=C(C)\C=N\NC(=NC)NC`, the growth is 104%.

As for `COC1=CC(c2ccc[nH]2)=N/C1=C\c1[nH]c(C)c(C(=O)CCC(=O)Oc2ccc3c(c2)CCC2C3CC[C@]3(C)C(=O)CC[C@@H]23)c1C` (stereo not given in full), the growth is 73.5%.

Take `CC(CCC(=O)O)(NC(=O)c1ccc([N+](=O)[O-])cc1)C(=O)O` (stereo not given): the growth was 98.4%.

For `Cc1cc(C)c(OC(=O)CSc2nc3ccccc3c(=O)n2CCc2ccccc2)cc1C`, the growth is 101%.

For the molecule `CCOc1nc(-c2ccccc2)cc2c(O)c(C(=O)n3nc(C)cc3C)[nH]c(=O)c12`, the growth was 97.6%.

For `Nc1ccc(C2=NN(c3ccccc3)C(c3ccc(Cl)cc3)C2)cc1` (stereo not given), the growth was 92.8%.

Take `N#Cc1cnc2cc(OC[C@H](O)CO)c(NC(=O)CC3CSSC3)cc2c1Nc1ccc(OCc2cccc(F)c2)c(Cl)c1`: the growth was -73.4% (active).

For `CCCCCCCC/C=C/CCCCCCCC1=NC(C)(C)CN1CC(C)O` (stereo not given), the growth is 67%.

`COc1cc(-c2cc(C(=O)Nc3nc4ccccc4s3)nc3cc(-c4ccccc4)nn23)cc(OC)c1OC`: the growth was 49.1%.

As to `Cn1cc(-c2csc(-c3cn(C)c4ncccc34)n2)c2cc(Br)cnc21`, the growth is 82%.

Regarding `O=C1c2nsnc2C(=O)c2c(F)c(F)c(F)c(F)c21`, the growth was -22.5% (active).

Regarding `CCCCCCCC/C=C\CCCCCCCCOc1ccccc1CC(=O)NCC[N+]1(C)CCCC1`, the growth was 78.1%.

Regarding `CCCCCCCCCCCCCCCCCC1=NC(C)(C)CN1CCO`, the growth is 38.9%.

In the case of `O=C(Oc1ccc[nH]c1=O)c1cccc(Cl)c1`, the growth is 95.6%.

As to `N#CCCCCCn1c2ccccc2c2c3c(c4c5ccccc5[nH]c4c21)C(=O)N(O)C3=O`, the growth was -5.54% (active).

On to `CCOC(=O)C1C(=O)OC2CCCCC21` (stereo not given), for which the growth was 101%.

With `CC(C)C(=O)Cc1cnccn1`, the growth was 93.7%.

Consider `O=C1/C(=C/c2ccc([N+](=O)[O-])s2)Oc2ccc(Br)cc21`, for which the growth is -48.3% (active).

For `COc1cccc2c1O/C(=C\c1c([N+](=O)[O-])ncn1C)C2=O`, the growth was 99.8%.

In the case of `C/C(=C\CCc1ccoc1)CC/C=C(\C)CCCN1CCC(CO)CC1`, the growth was 74.8%.

With `CC(=O)NCCSC(=O)C(=O)SCCNC(C)=O`, the growth is 109%.

Take `N=C(N)/N=C(\CCc1nc2ccccc2[nH]1)c1nc2ccccc2[nH]1`: the growth is 91.6%.

Take `COc1ccc(-c2cncn2-c2ccc(-c3nc4cc(OC)c(OC)c(OC)c4s3)cc2)cc1N`: the growth is 72.9%.

Turning to `COc1ccc(C2CC(c3ccc(OC)c(OC)c3)=NN2C(=O)c2cc(OC)c(OC)c(OC)c2)c(OC)c1` (stereo not given), the growth is 92.6%.

Regarding `Clc1ccc(-c2nc(-c3cccs3)no2)c(Cl)c1`, the growth is 92.6%.

In the case of `CCN(CC)CCNc1ccc(Cl)cc1Cl`, the growth is 101%.

Regarding `COc1ccc(OC)c(NC(=O)c2cc3oc4ccccc4c3cc2O)c1`, the growth is 87.4%.

Regarding `O=C(/C=C/c1cc2ccccc2[nH]c1=O)c1ccc(O)cc1`, the growth is 56.9%.

For the molecule `CO[C@H]1/C=C/O[C@@]2(C)Oc3c(C)c(O)c4c(O)c(c(/C=N/N5CCN(C)CC5)c(O)c4c3C2=O)NC(=O)/C(C)=C\C=C\C(C)[C@H](O)[C@@H](C)[C@@H](O)[C@@H](C)[C@@H](OC(C)=O)[C@@H]1C` (stereo not given in full), the growth was 96.3%.

Consider `CSc1ccc2c(c1)N(CCC1CCCCN1C)c1ccccc1S2` (stereo not given), for which the growth is 83.9%.

These data come from PubChem BioAssay (NCI).
